# Most compounds without a hit are left out; they make up all but 7.9% or so of the library.
# SW480 rereplic – A quantitative high throughput screen for small molecules that induce DNA re-replication in SW480 colon adenocarcinoma cells; actives 1.8% (n = 340,000); Potency, µM (doses to about 46.1 µM), for the others: at the top dose re-replication activation, usual class: activators; AID 624297, 2012; SW480 DNA re-replication, Hoechst DNA content imaging, 48 h; note: % of control where 0% means no effect; nearly all actives have a fitted effect of over 55% in size
#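 Readout is total intensity of Hoechst-stained nuclei, excited at 405 nm and collected at 500-530 nm. Compound treatment lasted 48 hr at 37 C in 5% CO2 before staining.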
# HT1080NT lethal – qHTS for induction of synthetic lethality in tumor cells producing 2HG: qHTS for the HT-1080-NT fibrosarcoma cell line; HT-1080-NT fibrosarcoma viability, CellTiter-Glo ATP luminescence, 48 h; Potency, µM (titrated, usually from 46.1 µM), for inactives: at the top dose activity, negative = less viability, hits mostly cytotoxic; actives 1.6% (n = 360,000);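 note: NT is the 2HG producing partner of a matched IDH1 knockdown line; 0% = DMSO-treated cells and -100% = media-only wells without cells; nearly all actives have a fitted effect of over 55% in size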
#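 750 cells/well, RPMI + 5% FBS; 2 h settle, compound pin-transfer, 48 h at 37 degrees C. CellTiter-Glo 10 min RT, luminescence. Normalized to DMSO and media-only wells.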
# MCF10A rereplic – A quantitative high throughput screen for small molecules that induce DNA re-replication in MCF 10a normal breast cells | MCF 10A DNA re-replication, Hoechst nuclear intensity, 48 h | Potency, µM (top dose mostly 46.1 µM), for inactives: top-dose activity, positive = re-replication, usual class: activators | actives 2.9% (n = 350,000); note: % of control where 0% means no effect; nearly all actives have a fitted effect of over 50% in size
# KB-V1 cytotox – qHTS assay for MDR1-selective chemotherapeutics: Primary screen using the drug-selected MDR subline cells KB-V1. KB-V1 MDR cells viability, CellTiter-Glo, 72 h. Potency, µM (doses to about 46.1 µM), hits mostly cytotoxic. actives 3.4% (n = 400,000); note: % is set by controls: 0 for no effect and ±100 for the full control effect; nearly all actives have a fitted effect of over 60% in size
#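 In this primary screen, KB-V1 cells overexpressing P-gp are incubated with library compounds (lowest to highest concentration) for 72 h at 37 degrees C before a luminescent ATP viability read.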
# KB-3-1 cytotox – qHTS assay for MDR1-selective chemotherapeutics: Primary screen using the parental adenocarcinoma cell KB-3-1. KB-3-1 viability, CellTiter-Glo ATP luminescence, 72 h. Potency, µM (doses to about 46.1 µM), hits mostly cytotoxic. actives 1.4% (n = 400,000). AID 1347075, 2019; note: % is set by controls: 0 for no effect and ±100 for the full control effect; nearly all actives have a fitted effect of over 60% in size
#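 Cells are dispensed, compounds pinned in, plates held at 37 °C for 72 h, then CellTiter-Glo is added and luminescence read after 10 minutes. Cell line: parental KB-3-1 in phenol-red-free DMEM, 10% FBS.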
# HT1080 IDH1KD tx – qHTS for induction of synthetic lethality in tumor cells producing 2HG: qHTS for the HT-1080-IDH1KD cell line; HT-1080 IDH1 knockdown viability, ATP luminescence, 48 h; actives 2% (n = 360,000); Potency, µM (top dose mostly 46.1 µM), for the others: at the top dose activity, negative = toxicity, actives largely listed as cytotoxic;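 note: 0% = DMSO wells and -100% = cell-free medium wells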
#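 Using the IDH1-knockdown HT-1080 line run in the same batch and compound series as the NT line, viability after 48 h at 37 °C was determined by CellTiter-Glo luminescence and expressed as % activity.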
# Starred values were filed as active, the others as inactive; i = inactive; ? = inconclusive; . = no result given; [ ] = dose if it differs, or a comment. Calls come from the whole dose curve; as a rule, active = well fitted curve in the direction sought with a large enough effect; inconclusive = small, poorly fitted or top-dose-only effect, or another doubt; inactive = no such curve, though single readings can be large; an effect the other way counts as inactive or inconclusive. Potency is the fitted concentration of half-maximal effect.
SMILES,SW480 rereplic,HT1080NT lethal,MCF10A rereplic,KB-V1 cytotox,KB-3-1 cytotox,HT1080 IDH1KD tx
Cc1csc(=O)n1CC(=O)Nc1ccc(C(C)C)cc1,0.0%,-5.7%,0.5%,i,i,-1.6%
CCCNC(=O)C(Cc1ccccc1)NC(=O)c1ccccn1 (stereo unspecified),-5.4%,3.2%,2.7%,i,?,16.9%
CCOC(=O)Cc1nnc(NC(=O)CSc2nnc3c4ccccc4n(C)c3n2)s1,0.731µM*,?,?,i,i,?
Cc1ccc(Nc2c(-c3ccccc3)nc3cnccn23)cc1,16.9%,-7.4%,23.1µM*,i,i,-0.3%
Cc1n[nH]c(C)c1S(=O)(=O)N(CC(=O)NC(C)c1ccccc1)c1ccc(C(C)C)cc1 (stereo unspecified),.,.,.,i,i,.
O=C(CN1C(=O)CCc2cc(Br)ccc21)Nc1ccc(OC(F)(F)F)cc1,.,.,.,i,i,.
COc1ccccc1N1CCN(CC(O)COc2ccc(Cl)c(C)c2)CC1 (stereo unspecified),.,.,.,i,i,.
Cc1ccc2[nH]c3c(N4CCc5ccccc5C4)ncnc3c2c1,2.6%,20.6µM*,?,?,?,-7.8%
Cc1c(C(=O)O)cccc1-c1ccc(/C=N/Nc2ccc(Br)cc2)o1,5.5%,-23.1%,18.4µM*,i,?,?
COc1cc2nc(Cl)nc(NC3CCN(C)CC3)c2cc1OC,.,3.5%,.,.,.,13.1%
Nc1nc(Sc2ccc([N+](=O)[O-])c3nonc23)c2[nH]cnc2n1,?,4.61µM*,?,?,2.06µM*,1.84µM*
O=C1c2ccccc2C(=O)N1CCc1c[nH]c2ccc(O)cc12,3.66µM*,21.8%,-2.1%,?,i,12.3%
Nc1c(N(CCC2=CCCCC2)C(=O)COc2ccc(F)cc2Cl)c(=O)[nH]c(=O)n1Cc1ccccc1,0.4%,18.4µM*,11.6µM*,?,8.2µM*,10.3µM*
Cc1ccccc1-n1nnnc1Sc1nnnn1-c1ccccc1,?,?,14.6µM*,?,?,14.6µM*
Brc1ccc(NCc2cccc3ccccc23)nc1,11.7%,-4.1%,?,i,i,-4.3%
CCN1CCN(CC(=O)Nc2ccc(Cl)c(S(=O)(=O)N(C)C)c2)CC1,-22.0%,?,-0.4%,i,i,6.0%
COc1ccccc1-c1nc(C#N)c(N2CCCCCC2)o1,-13.6%,0.3%,?,?,i,2.9%
CCOC(=O)C1=C(C)NC(C)=C(C(=O)OCC)C1c1cccs1,-2.1%,-12.3%,-2.5%,?,i,-12.6%
CCc1noc(C)c1C(=O)OCC(=O)N1CCc2ccccc21,-0.6%,-5.1%,-0.3%,i,i,-3.2%
COc1ccc(NC(=O)c2cccc(Oc3ccccc3)c2)cn1,?,5.17µM*,?,?,8.2µM*,3.66µM*
CC(=O)NC(CC(=O)OCC(=O)c1ccc(NC(=O)CC(C)C)cc1)c1ccccc1 (stereo unspecified),1.4%,-2.5%,-6.8%,i,i,0.7%
COc1ccc(CCNC(=O)CN(c2cccc([N+](=O)[O-])c2)S(C)(=O)=O)cc1,-13.9%,4.6%,2.0%,i,i,6.8%
O=C(COC(=O)c1c(Cl)cccc1Cl)Nc1ccccc1Br,7.2%,-1.2%,?,18.4µM*,i,3.0%
O=C(c1cc(-c2cccc(Cl)c2)nc2ccccc12)N1CCN(c2ccccn2)CC1,?,-2.5%,?,?,i,-13.2%
C=C1C(=O)OC2C1C(OC(=O)C(C)=CC)CC(=C)C1C(O)C3OC3(C)C21O (stereo unspecified),20.6µM*,-1.4%,13µM*,i,i,14.6µM*
SMILES,SW480 rereplic,HT1080NT lethal,MCF10A rereplic,KB-V1 cytotox,KB-3-1 cytotox,HT1080 IDH1KD tx
CCCCc1ccc(NC(=S)Nc2ccc(Nc3ccc(OC)cc3)cc2)cc1,?,-8.3%,20.6µM*,16.4µM*,?,?
CC(Oc1ccc2c(c1)oc(=O)c1ccccc12)C(=O)NCCN1CCOCC1 (stereo unspecified),-8.4%,0.0%,0.9%,i,i,-14.5%
Cc1ccc(C(=O)N2C(=S)C(c3ccc(F)cc3)=NC23CCN(C)CC3)cc1,?,?,?,?,i,18.4µM*
CC(=O)OCC(=O)[C@H]1CC[C@H]2[C@@H]3CCC4=CC(=O)CC[C@]4(C)[C@H]3CC[C@]12C,-29.8%,11.6%,6.8%,14.6µM*,?,10.8%
O=C(CCl)NNC(=O)c1c(O)c2ccccc2[nH]c1=O,?,11.6µM*,19.9%,?,14.6µM*,14.6µM*
O=C(NCc1ccccn1)c1cccc(S(=O)(=O)Nc2ccccc2Cl)c1,2.6%,5.6%,-19.9%,i,i,-2.8%
ClCCn1c(CCl)nc2ccc(Cl)cc21,.,-12.9%,.,i,i,-0.5%
COc1cc(C)ccc1OCCSc1nnc(-c2ccc(C)cc2)o1,.,.,.,i,i,.
Nc1[nH]c(C(=O)c2ccccc2)c(-c2ccc([N+](=O)[O-])cc2)c1C(=O)NCCc1c[nH]c2ccccc12,.,?,.,23.1µM*,?,?
CC(C)Cc1ccc(C(C)/C=C2/CCC(CN3CCCCC3)C2=O)cc1 (stereo unspecified),?,?,14.6µM*,?,?,?
C=C1C(=O)[C@@]23[C@H](O)C[C@@H]4C(C)(C)CC[C@H](O)[C@@]4(C)[C@@H]2CC[C@@H]1[C@H]3O,?,14.6µM*,0.517µM*,i,i,13µM*
Cc1ccc(NC(=O)c2ccc3snnc3c2)cc1Cl,.,.,.,i,i,.
CCCNC(=O)c1cc(S(=O)(=O)N2CCC3(CC2)OCCO3)ccc1F,.,1.7%,.,i,i,-0.7%
C[N+](C)(C)CCCCCC[N+](C)(C)C,-1.1%,?,-0.5%,i,i,7.0%
CCC(=O)Nc1ccc(O)cc1,-1.4%,.,15.1%,.,.,.
COc1ccc(CN2C(=O)c3ccccc3C2=O)cc1C(=O)Nc1ccccc1N1CCOCC1,-1.0%,-8.5%,-1.1%,?,i,-12.2%
CCCc1nc2c(=O)n(C)c(=O)nc-2n(C)n1,0.651µM*,3.66µM*,10.3µM*,7.31µM*,4.61µM*,2.06µM*
CCOc1ccc(-c2cc(C(=O)NCCCn3ccnc3)c3ccccc3n2)cc1,-17.8%,-5.5%,0.581µM*,i,i,-8.0%
